# Assay results taken from the supplement of paper PMC8728848.
# This excerpt belongs to a sample that is enriched for the strongest signals.
# Tests used:
# Experiment in all cases: glycan array binding signal (z-score within array); higher = stronger binding
# Conditions in all cases: glycan notation: IUPAC condensed, linker removed
# Gal3S6S(b1-4)GlcNAc6S = target: Gal3S6S(b1-4)GlcNAc6S
# Method in brief: (§1)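 Glycan array binding is given as a within-array Z-score, which can be read as non-binding when negative. The arrays, 3228 of them, came from the Consortium for Functional Glycomics database and were retained only where the protein sequence was available. Z-scores were averaged across arrays of the same protein sequence at different concentrations or buffers and across linkers.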
# Gal6S(b1-4)Glc = target: Gal6S(b1-4)Glc
# Method in brief: as §1
# Gal6S(b1-4)GlcNAc6S = target: Gal6S(b1-4)GlcNAc6S
# Method in brief: as §1
# Glc(b1-6)Glc = target: Glc(b1-6)Glc
# Method in brief: as §1
# [1] = target: GlcNAc(b1-2)[GlcNAc(b1-6)]Man(a1-6)[GlcNAc(b1-4)][GlcNAc(b1-2)Man(a1-3)]Man(b1-4)GlcNAc(b1-4)GlcNAc
# Method in brief: as §1
# [2] = target: GlcNAc(b1-3)Gal(b1-4)GlcNAc(b1-2)Man(a1-3)[GlcNAc(b1-3)Gal(b1-4)GlcNAc(b1-2)Man(a1-6)]Man(b1-4)GlcNAc(b1-4)GlcNAc
# Method in brief: as §1
# [3] = target: GlcNAc(b1-3)Gal(b1-4)GlcNAc(b1-2)Man(a1-3)[GlcNAc(b1-3)Gal(b1-4)GlcNAc(b1-2)Man(a1-6)]Man(b1-4)GlcNAc(b1-4)[Fuc(a1-6)]GlcNAc
# Method in brief: as §1
# [4] = target: GlcNAc(b1-3)Gal(b1-4)GlcNAc(b1-3)Gal(b1-4)GlcNAc(b1-3)Gal(b1-4)GlcNAc(b1-2)Man(a1-3)[GlcNAc(b1-3)Gal(b1-4)GlcNAc(b1-3)Gal(b1-4)GlcNAc(b1-3)Gal(b1-4)GlcNAc(b1-2)Man(a1-6)]Man(b1-4)GlcNAc(b1-4)[Fuc(a1-6)]GlcNAc
# Method in brief: as §1
# [5] = target: GlcNAc(b1-3)Gal(b1-4)GlcNAc(b1-3)Gal(b1-4)GlcNAc(b1-3)Gal(b1-4)GlcNAc(b1-2)[GlcNAc(b1-3)Gal(b1-4)GlcNAc(b1-3)Gal(b1-4)GlcNAc(b1-3)Gal(b1-4)GlcNAc(b1-6)]Man(a1-6)[GlcNAc(b1-3)Gal(b1-4)GlcNAc(b1-3)Gal(b1-4)GlcNAc(b1-3)Gal(b1-4)GlcNAc(b1-2)Man(a1-3)]Man(b1-4)GlcNAc(b1-4)[Fuc(a1-6)]GlcNAc
# Method in brief: as §1
# GlcNAc(b1-4)GlcNAc = target: GlcNAc(b1-4)GlcNAc
# Method in brief: as §1
# [6] = target: GlcNAc(b1-4)GlcNAc(b1-4)GlcNAc(b1-4)GlcNAc(b1-4)GlcNAc
# Method in brief: as §1
# [7] = target: GlcNAc(b1-4)GlcNAc(b1-4)GlcNAc(b1-4)GlcNAc(b1-4)GlcNAc(b1-4)GlcNAc
# Method in brief: as §1
# [8] = target: Kdn(a2-3)Gal(b1-4)[Fuc(a1-3)]GlcNAc
# Method in brief: as §1
# [9] = target: Man(a1-2)Man(a1-3)[Man(a1-2)Man(a1-6)]Man(a1-6)[Man(a1-2)Man(a1-2)Man(a1-3)]Man(b1-4)GlcNAc(b1-4)GlcNAc
# Method in brief: as §1
# [10] = target: Man(a1-2)Man(a1-6)[Man(a1-3)]Man(a1-6)[Man(a1-2)Man(a1-2)Man(a1-3)]Man(b1-4)GlcNAc(b1-4)GlcNAc
# Method in brief: as §1
# [11] = target: Neu5Ac(a2-3)Gal(b1-3)GalNAc
# Method in brief: as §1
# [12] = target: Neu5Ac(a2-3)Gal(b1-3)GlcNAc(b1-2)Man(a1-3)[Neu5Ac(a2-3)Gal(b1-3)GlcNAc(b1-2)Man(a1-6)]Man(b1-4)GlcNAc(b1-4)GlcNAc
# Method in brief: as §1
# [13] = target: Neu5Ac(a2-3)Gal(b1-4)GlcNAc(b1-2)Man
# Method in brief: as §1
# [14] = target: Neu5Ac(a2-3)Gal(b1-4)GlcNAc(b1-2)Man(a1-3)[Neu5Ac(a2-3)Gal(b1-4)GlcNAc(b1-2)Man(a1-6)]Man(b1-4)GlcNAc(b1-4)[Fuc(a1-6)]GlcNAc
# Method in brief: as §1
# [15] = target: Neu5Ac(a2-3)Gal(b1-4)GlcNAc(b1-3)Gal(b1-4)GlcNAc(b1-2)Man(a1-3)[Neu5Ac(a2-3)Gal(b1-4)GlcNAc(b1-3)Gal(b1-4)GlcNAc(b1-2)Man(a1-6)]Man(b1-4)GlcNAc(b1-4)GlcNAc
# Method in brief: as §1
# [16] = target: Neu5Ac(a2-3)Gal(b1-4)GlcNAc(b1-6)[Gal(b1-3)]GalNAc
# Method in brief: as §1
# [17] = target: Neu5Ac(a2-3)Gal(b1-4)[Fuc(a1-3)]GlcNAc
# Method in brief: as §1
# [18] = target: Neu5Ac(a2-3)Gal6S(b1-4)[Fuc(a1-3)]GlcNAc
# Method in brief: as §1
# [19] = target: Neu5Ac(a2-6)Gal(b1-4)GlcNAc(b1-2)Man(a1-3)[Gal(b1-4)GlcNAc(b1-2)Man(a1-6)]Man(b1-4)GlcNAc(b1-4)GlcNAc
# Method in brief: as §1
# [20] = target: Neu5Ac(a2-6)Gal(b1-4)GlcNAc(b1-2)Man(a1-3)[Neu5Ac(a2-3)Gal(b1-4)GlcNAc(b1-2)Man(a1-6)]Man(b1-4)GlcNAc(b1-4)GlcNAc
# Method in brief: as §1
# [21] = target: Neu5Ac(a2-6)Gal(b1-4)GlcNAc(b1-2)Man(a1-6)[Man(a1-3)]Man(b1-4)GlcNAc(b1-4)GlcNAc
# Method in brief: as §1
# [22] = target: Neu5Ac(a2-6)Gal(b1-4)GlcNAc(b1-3)Gal(b1-4)GlcNAc(b1-3)GalNAc
# Method in brief: as §1
# [23] = target: Neu5Ac(a2-8)Neu5Ac(a2-3)[Gal(b1-3)GalNAc(b1-4)]Gal(b1-4)Glc
# Method in brief: as §1
binder,measurement,setting,value
"HBHA-Rv (Mycobacterium tuberculosum), P0A5P6 (protein) MAENSNIDDIKAPLLAALGAADLALATVNELITNLRERAEETRTDTRSRVEESRARLTKLQEDLPEQLTELREKFTAEELRKAAEGYLEAATSRYNELVERGEAALERLRSQQSFEEVSARAEGYVDQAVELTQEALGTVASQTRAVGERAAKLVGIELPKKAAPAKKAAPAKKAAPAKKAAAKKAPAKKAAAKKVTQK",glycan array binding signal (z-score),Gal3S6S(b1-4)GlcNAc6S,1.29
same,glycan array binding signal (z-score),Gal6S(b1-4)Glc,1.36
same,glycan array binding signal (z-score),Gal6S(b1-4)GlcNAc6S,0.203
same,glycan array binding signal (z-score),Glc(b1-6)Glc,0.495
same,glycan array binding signal (z-score),[1],-0.415
same,glycan array binding signal (z-score),[2],-0.423
same,glycan array binding signal (z-score),[3],-0.332
same,glycan array binding signal (z-score),[4],-0.455
same,glycan array binding signal (z-score),[5],-0.347
same,glycan array binding signal (z-score),GlcNAc(b1-4)GlcNAc,-0.292
same,glycan array binding signal (z-score),[6],4.22
same,glycan array binding signal (z-score),[7],3.44
same,glycan array binding signal (z-score),[8],-0.371
same,glycan array binding signal (z-score),[9],-0.264
same,glycan array binding signal (z-score),[10],1.09
same,glycan array binding signal (z-score),[11],1.62
same,glycan array binding signal (z-score),[12],-0.163
same,glycan array binding signal (z-score),[13],-0.023
same,glycan array binding signal (z-score),[14],-0.174
same,glycan array binding signal (z-score),[15],-0.297
same,glycan array binding signal (z-score),[16],-0.331
same,glycan array binding signal (z-score),[17],-0.199
same,glycan array binding signal (z-score),[18],0.273
same,glycan array binding signal (z-score),[19],-0.354
same,glycan array binding signal (z-score),[20],-0.42
same,glycan array binding signal (z-score),[21],-0.302
same,glycan array binding signal (z-score),[22],-0.379
same,glycan array binding signal (z-score),[23],1.55
